Source: PMC7819943, “Rice protein-binding microarrays: a tool to detect cis-acting elements near promoter regions in rice”
In all, about 35,000 sequences were measured (“fluorescence intensity (a.u.)”: median about 10,000, highest 2% from about 52,000 on). The entries come from a sample that favours the highest values as a whole.

target: T1, OsWOX13 (Oryza sativa, UniProt Q5QMM3 1-267); experiment: protein-binding microarray (RPBM); PBS, 2% BSA, 51.3 ng/ul salmon testes DNA, 50 uM zinc acetate, 200 nM TF, 25 C, 1 h; high values mean tight binding; details: protein: recombinant; tags: N-terminal polyhistidine and DsRed monomer fusion (pET32a); label: CyDye5-dUTP incorporated in the synthesized complementary strand; 3' TTTTT single-stranded linker to array surface; dsDNA, one strand shown
T1 sequence: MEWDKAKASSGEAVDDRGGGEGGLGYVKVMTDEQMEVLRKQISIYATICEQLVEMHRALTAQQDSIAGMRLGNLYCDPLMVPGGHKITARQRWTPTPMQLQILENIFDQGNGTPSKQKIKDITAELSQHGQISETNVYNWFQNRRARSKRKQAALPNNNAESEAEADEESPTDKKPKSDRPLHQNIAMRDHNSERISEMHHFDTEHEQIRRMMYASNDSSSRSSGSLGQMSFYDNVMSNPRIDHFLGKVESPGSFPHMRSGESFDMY
How it was run: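 Ni–NTA purification followed expression in E. coli BL21-CodonPlus of transcription factors fused N-terminally to a polyhistidine tag and DsRed. At 200 nM in PBS with 2% BSA, salmon testes DNA and 50 µM zinc acetate, the protein was incubated for 1 h at 25 °C with a custom Agilent array that had been primer-extended with Cy5-dUTP and blocked with 2% BSA. After washing, the array was read on an Axon 4000B scanner. The binding signal is per-feature fluorescence intensity in arbitrary units.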

Sequence	binding signal
GCCAACCTTATAGCTAATTATTATATATATTGACTTTAAGCGGAGTCACCTAGTGCAG	4860 fluorescence intensity (a.u.)
ATGTGAAATTGAATGCAGTAGTATGCACATGAAACTTGGGCGGAGTCACCTAGTGCAG	11300 fluorescence intensity (a.u.)
TATTGATATGATTTAAATTGTCCTTGGTCTTGGTGTATAACGGAGTCACCTAGTGCAG	40700 fluorescence intensity (a.u.)
ATTATTGAACGAATGATTATCGTAGATTATACATCTAGCCCGGAGTCACCTAGTGCAG	28400 fluorescence intensity (a.u.)
CATAATGATTGCGTTGAACGTTGGTTGCTTGATCATCTTTCGGAGTCACCTAGTGCAG	18600 fluorescence intensity (a.u.)
GCTCCTAACCAATCAGCGCACCCATCGTCCCAAAATCCCCCGGAGTCACCTAGTGCAG	8480 fluorescence intensity (a.u.)
TAAATTTATAGTCAATTGTAGCATGAGCTCTAATAAACTGCGGAGTCACCTAGTGCAG	4880 fluorescence intensity (a.u.)
CATGGTCAATCTACTCGTTAACGTACATTCACGGTTATTTCGGAGTCACCTAGTGCAG	9160 fluorescence intensity (a.u.)
TTATGCATTAACAACGTAACTAATTTAATTTGATTAGTTTCGGAGTCACCTAGTGCAG	24000 fluorescence intensity (a.u.)
TGCTAGTTAATATAATCTACTAATTAAAATAGTCGATTGACGGAGTCACCTAGTGCAG	6000 fluorescence intensity (a.u.)
AGAAATTGATTATGGATGAGTGCCCTTCTGCCTATTATGTCGGAGTCACCTAGTGCAG	55900 fluorescence intensity (a.u.)
CTAATGAGCCTAATTAATCCATGATTAGCCTATGTGATGCCGGAGTCACCTAGTGCAG	43000 fluorescence intensity (a.u.)
GTGATTGAAATGGATCCTGGTCGGAAATGAATCCTGGTCGCGGAGTCACCTAGTGCAG	43700 fluorescence intensity (a.u.)
TTTCTGATTTACGTGGCTTGTGAGTAGGGCGCCTCCTCATCGGAGTCACCTAGTGCAG	8000 fluorescence intensity (a.u.)
AAAAGAAGTTAATTATAATTAATTGTGATAAGAGGATAGACGGAGTCACCTAGTGCAG	29400 fluorescence intensity (a.u.)
AGTAAATTGGTGTATGATTAGATTAACATGTTAAATGTATCGGAGTCACCTAGTGCAG	53500 fluorescence intensity (a.u.)
TATAATTATTAATAATTAATTAATTATATATTAATTATTTCGGAGTCACCTAGTGCAG	26700 fluorescence intensity (a.u.)
CCGATGTTTGATTGTTCGTTTTATTTGAAAGCCTTTTATGCGGAGTCACCTAGTGCAG	20800 fluorescence intensity (a.u.)
ATCAATCAATCAATCAATCAGCAAAGAGCATCCCAAACAACGGAGTCACCTAGTGCAG	33900 fluorescence intensity (a.u.)
GCTTAATTAATTGATTCAGAAAATAAAATAGTGAAATAACCGGAGTCACCTAGTGCAG	33400 fluorescence intensity (a.u.)
GTAATTATAATTTATTTTGTTATGAGTTGTTTTATCACTCCGGAGTCACCTAGTGCAG	6220 fluorescence intensity (a.u.)

Sequence	binding signal
ATCAGCTGATTACCTCACTGCATCCGTATGATTCGACTTTCGGAGTCACCTAGTGCAG	7310 fluorescence intensity (a.u.)
TCATGTAATTGTTGATAAGAGTGTCAGAATTCAGATAGTGCGGAGTCACCTAGTGCAG	13500 fluorescence intensity (a.u.)
AATGCAGGAACAGCATAAGCTTTGCGTATATTTGTATTAACGGAGTCACCTAGTGCAG	65500 fluorescence intensity (a.u.)
TTTCAAATCTCAAATTGAAAGTTTTCAAAATTTTCAAATCCGGAGTCACCTAGTGCAG	3760 fluorescence intensity (a.u.)
ATTGGCTATTAGATTGGCTATAGATGAATTAGAGTTAGTACGGAGTCACCTAGTGCAG	15400 fluorescence intensity (a.u.)
GCTCTAATAATTGAATAATTTGATTTGTTTTATTTAAATCCGGAGTCACCTAGTGCAG	30100 fluorescence intensity (a.u.)
GTTAACTAATTAGGGCGTATGAACAAGTCATCGTGGCAGTCGGAGTCACCTAGTGCAG	23000 fluorescence intensity (a.u.)
TACTATCAACTCTGTTAAAATTGAAGAATTTTGACTAAAACGGAGTCACCTAGTGCAG	3310 fluorescence intensity (a.u.)
CTGATGATTGGTCAGCAGAGAAGACAGGTGGGATATCGAGCGGAGTCACCTAGTGCAG	52900 fluorescence intensity (a.u.)
TCAATTAATTGATTTATAATGATTTGGTCTTATCAATCCCCGGAGTCACCTAGTGCAG	53400 fluorescence intensity (a.u.)
GATGATTGATTGGGTTGGTTGGAACGTGCGATGGAATGATCGGAGTCACCTAGTGCAG	65400 fluorescence intensity (a.u.)
CAAAACTGTCATTTTGTATGATTTCTCTCTCATCAATTGGCGGAGTCACCTAGTGCAG	17500 fluorescence intensity (a.u.)
ATATCAATCCGATGATATTAATTTTAGCAAATAAAATTTACGGAGTCACCTAGTGCAG	5130 fluorescence intensity (a.u.)
GGTAAATATAATAAATTATTGATCTAACAACTTGAAATTACGGAGTCACCTAGTGCAG	3460 fluorescence intensity (a.u.)
GCTAATTAACTGTGATTGCAAGAAGGAAAACCATAGAAGGCGGAGTCACCTAGTGCAG	53800 fluorescence intensity (a.u.)
TACCATGATTGGGCTGCAACTAAATTGACAGGTCAGCCATCGGAGTCACCTAGTGCAG	60400 fluorescence intensity (a.u.)
ATGATTAGAGAGAATGGGTTTAGTTATTTGTTGATCCACACGGAGTCACCTAGTGCAG	29400 fluorescence intensity (a.u.)
TGAAATTAATTTGATGTGATAGATTTCTAGGTTTTCTTTGCGGAGTCACCTAGTGCAG	64300 fluorescence intensity (a.u.)
ATCGAATTGAGGGAGATAAATTGATCTTGTTTTAATAATTCGGAGTCACCTAGTGCAG	3450 fluorescence intensity (a.u.)
ATTATTGACAAAAGCATCTCGATATCTTATGGATTAATATCGGAGTCACCTAGTGCAG	4720 fluorescence intensity (a.u.)
GGGTTTCAATCATTTAGGTGGACGTCCACTCATTTATTGCCGGAGTCACCTAGTGCAG	16200 fluorescence intensity (a.u.)
